Source: PubChem
Rows were chosen to be rich in hits. Some 11% of all compounds tested hit in one or more screens of this group.
HEK cytotox: HEK 293 cell cytotoxicity; HEK 293 viability, ATP luminescence (CellTiter-Glo), 48-72 h; Potency, µM (highest dose often 115 µM), for the others: at the highest dose activity change, negative = cytotoxicity, hits mostly inhibitors; 94,000 tested, 6.6% active; also: % is scaled to controls: 0 for no effect and ±100 for the full control effect; nearly all actives have a fitted effect of over 60% in size
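Pintool-delivered compounds were incubated with HEK 293 cells (250 cells/well) at 37 degree Celsius for 48 or 72 hr. ATP-dependent luminescence (CellTiter-Glo) then reported remaining viable cells.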
hNpr1 antagonist: antagonists of human natriuretic peptide receptor Npr1; HEK293 hNpr1 GloSensor cGMP, ANP-stimulated luminescence; P16066; AID 1347048; 76,000 tested, 1.6% active; Potency, µM (titrated, usually from 46.3 µM), without a hit: at the highest dose activity change, negative = inhibition, usual class: inhibitors; calls by dose curve; also: % is scaled to controls: 0 for no effect and ±100 for the full control effect; nearly all actives have a fitted effect of over 60% in size
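Compound pre-incubated 30 min at room temperature on GloSensor-loaded HEK293 cells stably carrying hNpr1 and the pGS-40F cGMP biosensor. Stimulation uses hNppA at 0.1 nM final; luminescence is taken at baseline and 20 min post-agonist.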
FLuc inh-1: blocks purified firefly luciferase enzyme activity; P08659; purified P. pyralis luciferase, luminescence, biochemical; Potency, µM (doses to about 115 µM), most hits filed as inhibitors; 76,000 tested, 2.5% active; AID 1347043; also: % is scaled to controls: 0 for no effect and ±100 for the full control effect; nearly all actives have a fitted effect of over 65% in size
Target sequence (P08659 whole entry, looked up): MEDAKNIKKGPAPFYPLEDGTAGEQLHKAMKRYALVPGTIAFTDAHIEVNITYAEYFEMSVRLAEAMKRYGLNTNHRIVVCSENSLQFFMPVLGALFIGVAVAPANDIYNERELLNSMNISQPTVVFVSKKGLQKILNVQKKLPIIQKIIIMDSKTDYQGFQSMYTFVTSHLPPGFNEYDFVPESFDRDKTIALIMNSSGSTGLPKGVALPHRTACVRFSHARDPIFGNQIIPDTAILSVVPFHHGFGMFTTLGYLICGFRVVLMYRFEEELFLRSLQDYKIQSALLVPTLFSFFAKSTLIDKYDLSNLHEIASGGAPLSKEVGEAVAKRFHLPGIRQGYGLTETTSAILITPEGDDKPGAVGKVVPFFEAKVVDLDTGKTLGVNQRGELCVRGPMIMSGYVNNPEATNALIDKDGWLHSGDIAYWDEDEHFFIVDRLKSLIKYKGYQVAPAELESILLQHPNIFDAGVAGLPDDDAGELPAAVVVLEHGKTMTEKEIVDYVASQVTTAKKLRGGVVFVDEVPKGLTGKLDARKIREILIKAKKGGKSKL
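Luminescence read by CCD imaging after purified firefly luciferase (10nM final) was added to substrate buffer holding 10uM D-luciferin and 10uM ATP, pH 7.5, pre-dosed with compound.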
NIH3T3 tox: cytotoxic compounds in NIH 3T3 cells; NIH 3T3 viability, CellTiter-Glo ATP luminescence, 48-72 h; Potency, µM (doses to about 96.7 µM), for the others: at the highest dose activity change, negative = cytotoxicity, hits mostly inhibitors; 94,000 tested, 4.3% active; AID 1345082; also: % is scaled to controls: 0 for no effect and ±100 for the full control effect; nearly all actives have a fitted effect of over 55% in size
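ATP-dependent luminescence (CellTiter-Glo) served as the viability signal for NIH 3T3 cells treated with compound for 48 or 72 hr at 37 °C.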
FLuc SDR no ATP: binders stabilizing firefly luciferase, without ATP; shares compounds with FLuc inh-1; Purified FLuc-C-HiBiT, Nano-Glo HiBiT luminescence, no ATP; Potency, µM (highest dose often 32.7 µM), inactives show at the highest dose activation (signal gain), hits mostly activators; 1,300 tested, 7.8% active; AID 1963318; also: nearly all actives have a fitted effect of over 55% in size
FLuc SDR ATP: binders stabilizing firefly luciferase, plus ATP. purified FLuc-C-HiBiT + ATP, HiBiT complementation luminescence. AID 1963319. 1,300 tested, 8.7% active. Potency, µM (titrated, usually from 32.7 µM), without a hit: at the highest dose activation (gain of signal), most hits filed as activators. shares compounds with FLuc inh-1;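 also: signal reports ligand binding via conformational change of the enzyme rather than luciferase catalysis; % of control where 0% means no effect; nearly all actives have a fitted effect of over 55% in size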
FLuc inh-2: blocks firefly luciferase enzymatic activity; purified FLuc-C-HiBiT enzyme, luciferin luminescence; shares compounds with FLuc inh-1; Potency, µM (series often up to 32.7 µM), without a hit: at the top dose activity change, negative = inhibition, actives largely listed as inhibitors; 1,300 tested, 42% active; AID 1963320; also: % is scaled to controls: 0 for no effect and ±100 for the full control effect; nearly all actives have a fitted effect of over 70% in size
The depositor's hits bear a star; [ ] = another dose, or the depositor's remark. Unless noted, calls follow the shape of the dose curve; as a rule, active = well fitted curve in the direction sought with a large enough effect; inconclusive = small, poorly fitted or top-dose-only effect, or another doubt; inactive = no such curve, though single readings can be large; an effect the other way counts as inactive or inconclusive. Potency is read from the fitted curve at half-maximal effect.

How did CC(C)Oc1ccc(C(=O)Nc2nnc3n2CCS3)cc1 do in these assays?
FLuc SDR no ATP: 27.8%; FLuc SDR ATP: inconclusive; FLuc inh-2: inconclusive

Results for Nc1ccc2nc(-c3ccc(O)cc3)sc2c1 ?
FLuc SDR no ATP: 3.94µM*; FLuc SDR ATP: inconclusive; FLuc inh-2: 0.624µM*

How did CCN1C(=O)C2CC3(CCN(C(=O)CCc4c(C)nn(C)c4C)CC3)CN2C1=O (stereo not drawn) do in these assays?
HEK cytotox: -4.6%; hNpr1 antagonist: -0.3%; FLuc inh-1: inactive; NIH3T3 tox: -18.5%

Results for COc1ccc(-c2nc(C)c(CCNC(=O)c3c(F)cccc3F)s2)cc1 ?
FLuc SDR no ATP: 17.1%; FLuc SDR ATP: 15.4%; FLuc inh-2: -19.6%

What do the screens show for `COc1ccccc1CC(=O)N1CCCc2ncc(C(=O)Nc3ccc(OC)c(OC)c3)cc21`?
HEK cytotox: inconclusive; hNpr1 antagonist: -0.2%; FLuc inh-1: inactive; NIH3T3 tox: -23.5%

What do the screens show for `CC(=O)c1cccc(NC(=O)c2nc3ccccc3n(C)c2=O)c1`?
FLuc SDR no ATP: 4.42µM*; FLuc SDR ATP: inconclusive; FLuc inh-2: 3.13µM*

Results for Cc1ccc(NC(=O)c2oc3ccc4c(c3c2C)C(=O)CC(C)(C)O4)c(C)c1 ?
FLuc SDR no ATP: 20.0%; FLuc SDR ATP: inconclusive; FLuc inh-2: inconclusive

What do the screens show for `O=C(O)C1=NOC2CN(C(=O)c3ccc4c(c3)OCO4)CC12` (stereo not drawn)?
HEK cytotox: inactive; NIH3T3 tox: -1.5%

Results for CCCNc1cc(N2CCC(CCC(=O)O)CC2)ncn1 ?
HEK cytotox: 4.4%; hNpr1 antagonist: 3.4%; FLuc inh-1: 39.8µM*; NIH3T3 tox: 2.2%; FLuc SDR no ATP: 15.2%; FLuc SDR ATP: 9.89µM*; FLuc inh-2: 7.85µM*

How did CCOC(=O)C1CCCN(C(=O)C2CCc3nnc(-c4cccc(C(F)(F)F)c4)n32)C1 (stereo not drawn) do in these assays?
HEK cytotox: -14.7%; NIH3T3 tox: inconclusive

What do the screens show for `COC(=O)c1ccccc1NC(=O)CCc1c(C)nc2cc(-c3ccc(Cl)cc3)nn2c1C`?
FLuc SDR no ATP: 9.4%; FLuc SDR ATP: inconclusive; FLuc inh-2: inconclusive

How did CCOC(=O)c1cccc(NC(=O)CCc2c(C)nc3cc(-c4ccc(Cl)cc4)nn3c2C)c1 do in these assays?
FLuc SDR no ATP: 13.2%; FLuc SDR ATP: inconclusive; FLuc inh-2: 8.81µM*

How did c1cncc(Nc2cc3c(cn2)CN(Cc2ccn[nH]2)CCN3)c1 do in these assays?
FLuc SDR no ATP: 21.2%[49.3 µM]; FLuc SDR ATP: 14.2%[49.3 µM]; FLuc inh-2: inconclusive

How did CSc1ccc(-c2nc3c([nH]2)CC(C)(C)CNC3=O)cc1 do in these assays?
HEK cytotox: inconclusive; hNpr1 antagonist: -22.8%; FLuc inh-1: 12.6µM*; NIH3T3 tox: -24.2%; FLuc SDR no ATP: 31.5%; FLuc SDR ATP: 17.3%; FLuc inh-2: inconclusive

Results for CN1CCC(N[C@H]2[C@H](O)[C@H](O)C[C@@H]2c2ccc(N3CCOCC3)nc2)CC1 ?
HEK cytotox: -1.2%[172 µM]; hNpr1 antagonist: -1.3%[70.6 µM]; FLuc inh-1: inactive; NIH3T3 tox: -2.0%[138 µM]

Results for c1ccc(Nc2cc3c(cn2)CN(Cc2ccn[nH]2)CCN3)cc1 ?
HEK cytotox: inconclusive; hNpr1 antagonist: -20.8%[70.6 µM]; FLuc inh-1: 7.94µM*; NIH3T3 tox: inconclusive; FLuc SDR no ATP: 28.2%[49.3 µM]; FLuc SDR ATP: 15.5%[49.3 µM]; FLuc inh-2: inconclusive

What do the screens show for `CCOc1cc2sc(N3CCC(C(=O)Nc4ccc(C(C)C)cc4)CC3)nc2cc1Br`?
FLuc SDR no ATP: 16.1%; FLuc SDR ATP: inconclusive; FLuc inh-2: 7µM*

Results for COCC1CN(C2CCC2)CC12CCN(C(=O)NCc1ccccc1)CC2 (stereo not drawn) ?
HEK cytotox: inconclusive; hNpr1 antagonist: -20.5%; FLuc inh-1: inactive; NIH3T3 tox: -22.0%

How did O=C(NCc1ccc(F)cc1)c1nc2cccnc2n(Cc2ccccc2)c1=O do in these assays?
HEK cytotox: inconclusive; NIH3T3 tox: -31.8%

What do the screens show for `CCOc1ccc(-c2cc3c(=O)n(CCNC(=O)c4cccc(C#N)c4)ccn3n2)cc1`?
HEK cytotox: 2.3%; hNpr1 antagonist: -1.3%; FLuc inh-1: 0.794µM*; NIH3T3 tox: 2.6%; FLuc SDR no ATP: 26.2%; FLuc SDR ATP: 15.0%; FLuc inh-2: inconclusive

Results for O=C(NCCc1noc(-c2ccccc2)n1)c1ccccc1 ?
HEK cytotox: inconclusive; hNpr1 antagonist: -15.1%; FLuc inh-1: inactive; NIH3T3 tox: -27.0%

How did CCCS(=O)(=O)N1CCC(Cc2ncc(C)n2Cc2ccc(F)cc2)CC1 do in these assays?
HEK cytotox: -20.0%; hNpr1 antagonist: 0.0%; FLuc inh-1: inactive; NIH3T3 tox: -23.9%

Results for CC1=C[C@@H](CNCc2ccncc2)[C@H](C(C)C)C[C@H]1Cc1nnc(-c2ccc(C)cc2)o1 ?
HEK cytotox: inconclusive; hNpr1 antagonist: inconclusive; FLuc inh-1: inactive; NIH3T3 tox: inconclusive

What do the screens show for `CCc1noc(-c2nc(-c3ccccc3F)no2)n1`?
HEK cytotox: inconclusive; hNpr1 antagonist: -18.1%; FLuc inh-1: 11.2µM*; NIH3T3 tox: -8.5%; FLuc SDR no ATP: 14.9%; FLuc SDR ATP: 16.1%; FLuc inh-2: inconclusive

What do the screens show for `Cc1ncc(C(=O)NCc2ccc3[nH]c(-c4ccccc4F)c(C)c3c2)c(C)n1`?
HEK cytotox: inconclusive; hNpr1 antagonist: 7.94µM*; FLuc inh-1: 6.31µM*; NIH3T3 tox: inconclusive; FLuc SDR no ATP: 17.6%; FLuc SDR ATP: 13.5%; FLuc inh-2: 7.85µM*

How did CC(C)(CC(=O)O)CC(=O)N1Cc2[nH]cnc2C[C@H]1c1nc(Cc2ccccc2)no1 do in these assays?
HEK cytotox: 1.3%[172 µM]; hNpr1 antagonist: 14.1%[70.6 µM]; FLuc inh-1: inactive; NIH3T3 tox: 0.2%[174 µM]; FLuc SDR no ATP: 8.4%[49.3 µM]; FLuc SDR ATP: 7.1%[49.3 µM]; FLuc inh-2: -2.5%[49.3 µM]

Results for CCc1ccc2oc(-c3ccc(C)c(NC(=O)c4ccc(C#N)cc4F)c3)nc2c1 ?
FLuc SDR no ATP: 17.0%; FLuc SDR ATP: 13.2%; FLuc inh-2: -14.8%

What do the screens show for `COc1cccc(-n2cc(CN(C)c3ncncn3)cn2)c1`?
HEK cytotox: -17.0%; hNpr1 antagonist: 1.3%; FLuc inh-1: 12.6µM*; NIH3T3 tox: -27.3%; FLuc SDR no ATP: 17.0%; FLuc SDR ATP: 10.6%; FLuc inh-2: -15.6%
